Shown are actives, neighbours in structure and some others; about 2.1% of the full set was active somewhere.
CHT block: human CHT choline transport inhibition; 310,000 tested, 0.86% active; B-score at 10 µM; CHT-expressing cells, membrane potential dye, choline response; hits give low values; AID 488975;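 active = B-score over 3 SD under the library average, and starting fluorescence ratio not unusually high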;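 note: choline stimulus applied at its EC90 after an EC20 pre-addition; B-score computed on integrated fluorescence ratio after choline addition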
PGE2 EP2 inh: blocks the human prostaglandin E2 receptor EP2. C6 glioma cells expressing human EP2, cAMP TR-FRET; cells stimulated with saturating PGE2. inhibition, % at 25 µM. 260,000 tested, 0.52% active;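 active = percent inhibition above 40 after rounding to a whole number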;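 note: rat C6 glioma host cells with rolipram phosphodiesterase inhibitor present; the protocol text gives 20 µM as final concentration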
Target sequence (P43116 whole entry, looked up): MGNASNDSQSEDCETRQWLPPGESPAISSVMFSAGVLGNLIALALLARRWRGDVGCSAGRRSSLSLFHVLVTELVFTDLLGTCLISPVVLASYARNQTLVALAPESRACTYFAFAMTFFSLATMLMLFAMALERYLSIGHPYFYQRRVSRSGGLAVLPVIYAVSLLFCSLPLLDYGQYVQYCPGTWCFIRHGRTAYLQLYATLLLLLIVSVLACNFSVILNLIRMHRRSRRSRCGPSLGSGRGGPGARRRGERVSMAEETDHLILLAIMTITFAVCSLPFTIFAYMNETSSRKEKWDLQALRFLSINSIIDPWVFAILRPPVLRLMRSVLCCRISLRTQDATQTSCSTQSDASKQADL
EP2 modulator: modulates human prostaglandin E2 receptor EP2 signaling. EP2-expressing cells, cAMP HTRF FRET, PGE2 co-stimulation. P43116. 260,000 tested, 0.83% active. induction, % at 25 µM. AID 940;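 active = compounds whose cAMP rise, as percent of the full-agonist control response, exceeds 60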;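 note: rat C6 glioma line stably carrying human EP2 under a CMV promoter; the protocol text gives 20 µM as final concentration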
CHT PAM: allosterically activates the human high affinity choline transporter. Q9GZV3. CHT-expressing cells, membrane potential dye, choline EC20; hits give high values; LV-AA mutant CHT in HEK293 cells. B-score at 10 µM. 310,000 tested, 0.49% active. AID 488977;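 active = initial fluorescence not abnormally high and integrated response B-score, plate-corrected, over 3 SD above library mean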
Hits are given with their value; i = inactive; nt = not tested or not shown.

SMILES | CHT block | PGE2 EP2 inh | EP2 modulator | CHT PAM
Cc1cc(C)n(Cc2ccccc2Cl)n1 | i | i | i | i
N#C/C(=C\c1ccc([N+](=O)[O-])o1)c1nc2ccccc2[nH]1 | i | 69 | i | i
Cc1nc2ccccn2c1C(=O)N=Nc1c(O)n(CCC(C)C)c2ccccc12 | i | 51 | i | i
COC(=O)c1c(NC(=O)c2ccco2)sc(C(=O)Nc2ccc(C)cc2C)c1C | nt | i | i | nt
CN1[C@@H]2CC[C@H]1CC(OC(c1ccccc1)c1ccccc1)C2 (some centres not stated) | nt | 57 | i | nt
CCCCCCn1c(CN2CCC(C)CC2)nc2c1c(=O)n(C)c(=O)n2C | i | i | 63 | i
O=C(CCN1C(=O)c2ccccc2S1(=O)=O)N1C2CCC1CC(c1ccc(F)cc1)C2 (configuration not stated) | nt | nt | i | nt
COc1cc(C(=O)Nc2nc(-c3cccs3)cs2)cc(OC)c1OC | i | 87 | i | i
COc1ccc(N=c2oc3cc(O)ccc3cc2C(=O)Nc2ccccn2)cc1OC | i | 43 | i | i
COc1ccc2cc(CN(Cc3ccco3)C(=S)NC3CCCCC3)c(=O)[nH]c2c1 | nt | i | i | nt
CCOc1ccc(NC(=O)CSc2nnc(C)n2-c2ccccc2)cc1 | nt | i | i | nt
COCCNC(=O)CCCSc1nc(-c2ccco2)cc(C(F)(F)F)n1 | nt | i | i | nt
NC(N)=N/N=C/c1ccc(Cl)cc1Cl | -7.9 | i | i | i
Cc1cccc(-c2n[nH]c(=S)o2)c1 | nt | 41 | i | nt
Cc1cccc(NC(=O)CSc2nc3ccc(C)cc3cc2C#N)c1 | nt | i | i | nt
Cc1ccc2[nH]c(=O)c(CN(Cc3ccc(F)cc3)Cc3nnnn3C3CCCC3)cc2c1 | nt | i | 63.1 | nt
COCC(=O)Nc1nnc(C2CCCC2)s1 | nt | i | i | nt
CCCOc1ccc(C2C(C#N)=C(N)Oc3n[nH]c(-c4cccs4)c32)cc1 (configuration not stated) | nt | i | i | nt
CC(=O)CSc1nc(C2CC2)cc(C(F)(F)F)c1C#N | nt | i | 86 | nt
COCCNC(=O)[C@H]1C[C@@H](c2ccc(F)cc2)NS(=O)(=O)N1C | nt | nt | i | nt
CCOc1ccc2[nH]c(C(=O)NCc3noc(-c4ccccc4)n3)c(C)c2c1 | nt | i | i | nt
CCc1cc2ccccc2nc1SCC(=O)Nc1ccccc1C | nt | i | 80 | nt
COc1ccccc1NC(=O)C1=C(C)Nc2nnnn2C1c1ccc(Cl)cc1Cl (configuration not stated) | nt | i | i | nt
CC1CCCCC1NC(=O)C1CCN(c2nc3ccccc3n2C)CC1 (configuration not stated) | nt | nt | i | nt
NC1=N[C@@H](c2ccc(Cl)cc2)N(c2ccc(S(N)(=O)=O)cc2)C(N)=N1 | nt | 47 | i | nt
SMILES | CHT block | PGE2 EP2 inh | EP2 modulator | CHT PAM
CC1=CC(C)(C)N(C(=O)CSc2nnc(N)s2)c2cc(C)c(C)cc21 | i | i | 62 | i
Cc1cc(NC(=O)C2C3C(=O)N(Cc4ccccc4F)C(C(=O)NC(C)(C)C)C34C=CC2(C)O4)no1 (configuration not stated) | nt | i | i | nt
O=C(NCC1CC1)c1ccc(Nc2nc3ccc(Br)cc3[nH]2)cc1 | i | 74 | i | i
C#CCOCCOCCOCCNc1nc(N2CCN(C(=O)CCCCCCCCCCNC(=O)[C@H]([C@@H](C)CC)n3cc(CCCCN=C(N)N)nn3)CC2)nc(N2CCN(C(=O)CCCCCCCCCCNC(=O)[C@H](CCCCN)n3cc(C)nn3)CC2)n1 | i | nt | nt | 6.3
Cc1cc(C)c(S(=O)(=O)N(CC(=O)NCc2ccccn2)C2CCCCC2)c(C)c1 | nt | i | i | nt
Cc1cccc(N(C)S(=O)(=O)c2ccc(-c3cnc(C4CC4)o3)cc2)c1 | i | nt | nt | 7.3
COc1cc(CC(=O)NC(c2ccccc2)c2nccn2C)cc(OC)c1OC (configuration not stated) | nt | nt | i | nt
CCOC(=O)c1sc(Nc2ccc(C)cc2C)nc1C | i | i | 64 | i
CCOc1ccc2nc(SCC(=O)N(C)C3CCCCC3)c(C#N)cc2c1 | nt | i | i | nt
C/C(N[O-])=C(\C)[N+]([O-])=[Fe].CC(=N\[O-])/C(C)=N/[O-].[NH2-].c1c[nH+]c[n-]1 | nt | 44.4 | i | nt
Cc1cc(C(F)(F)F)nn1CC(=O)NNC(=S)Nc1ccc(Cl)cc1 | i | 196 | i | i
Cc1ccc2cc(CN(Cc3ccccc3)Cc3nnnn3C3CCCC3)c(=O)[nH]c2c1 | i | i | 61.5 | i
Oc1ccc2cn[nH]c2c1 | nt | i | i | nt
CCN1CCN(c2cc(C)c3cc(NC(=O)c4ccc(C)c(C)c4)ccc3n2)CC1 | i | nt | nt | i

Screening data as filed in PubChem BioAssay.
